# Data: the supplement of paper PMC10933113
# Where a name gives a salt, the structure may show the parent alone. ± gives the uncertainty stated by the source.
# Tested on: THP-1
# Test: CD54 surface expression induction over DMSO control (% over DMSO); higher = stronger dendritic cell activation
# Settings: exposure time: 24 h
# Protocol: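 hCLAT-like CD54 and CD86 surface expression on THP1 cells after 24 h exposure at a single concentration (highest non-cytotoxic concentration, or 100-200 µM if not cytotoxic). Flow cytometry (iQue) was run on 5,000 live cells.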
row,SMILES,CD54 surface expression induction
1,O=C1c2cccc(O)c2C(=O)c2c(O)cc(CO)cc21 [Aloe-emodin] (100 µM),24.6 ± 18
2,O=C(CCCCCCC(=O)Nc1ccccc1)NO [Vorinostat (SAHA)] (100 µM),4.99 ± 15
3,CC1=C(/C=C/C(C)=C/C=C/C(C)=C/C=O)C(C)(C)CCC1 [13-cis-Retinal (Vitamin A aldehyde)] (100 µM),188 ± 9.3
4,O=C(OCc1ccccc1)c1ccc(O)cc1 [Benzylparaben] (100 µM),-6.45 ± 0.19
5,C/C=C1\C(=O)C[C@H]2[C@@H]3CCC4=CC(=O)CC[C@]4(C)[C@H]3CC[C@]12C [Guggulsterone Z] (100 µM),-3.76 ± 3.3
6,"CCCCNC(=S)NCCCC [N,N'-Dibutylthiourea] (10 µM)",-6.77 ± 3.8
7,COc1cccc2c1C(=O)c1c(O)c3c(c(O)c1C2=O)C[C@@](O)(C(=O)CO)C[C@@H]3O[C@H]1C[C@H](N)[C@H](O[C@@H]2CCCCO2)[C@H](C)O1 [Pirarubicin*] (10 µM),263 ± 46
8,CC(C)c1ccc2oc3nc(N)c(C(=O)O)cc3c(=O)c2c1 [Amlexanox] (100 µM),-5.95 ± 2.7
9,CC(C)(C)OC(=O)c1ccc(O)cc1 [tert-Butyl 4-hydroxybenzoate] (100 µM),1.75 ± 0.96
10,Oc1c(Br)cc(Br)c2cccnc12 [Broxyquinoline] (100 µM),49.3 ± 18
11,O=[N+]([O-])c1cc(N(CCO)CCO)ccc1NCCO (200 µM),3.92 ± 4.8
12,COc1ccc(C(=O)c2ccc(C)cc2)c(O)c1 [Mexenone] (300 µM),-5.78 ± 3.4
13,C=CCOC(=O)/C=C\C(=O)OCC=C [Diprop-2-en-1-yl (2Z)-but-2-enedioate] (203 µM),-3.66 ± 5.6
14,CN(C)c1ccc(C(=C2C=CC(=[N+](C)C)C=C2)c2ccccc2)cc1 [Malachite green oxalate*] (10 µM),132 ± 20
15,CC1COc2ccccc2N1C(=O)C(Cl)Cl (stereo not given) [Benoxacor] (10 µM),13.4 ± 3.8
16,CC[C@@]1(O)C(=O)OCc2c1cc1n(c2=O)Cc2c-1nc1ccccc1c2/C=N/OC(C)(C)C [Gimatecan] (10 µM),-15.7 ± 5
17,Cc1ccc(N)cc1O [5-Amino-2-methylphenol] (200 µM),34.1 ± 7.2
18,CCCCCCCCCCCC(=O)NCCCN(C)C [N-[3-(Dimethylamino)propyl]dodecanamide] (200 µM),14.4 ± 11
19,O=C(NS(=O)(=O)/C=C/c1cccs1)c1ccc(F)cc1Br (200 µM),4.11 ± 1.7
20,CC(C)(C)c1cc(O)ccc1O [tert-Butylhydroquinone] (100 µM),48.9 ± 12

row,SMILES,CD54 surface expression induction
1,NC(=O)n1c(O)c(C(=O)c2cccs2)c2cc(Cl)ccc21 [Tenidap*] (200 µM),157 ± 35
2,"c1ccc(-c2ccccn2)nc1 [2,2'-Dipyridyl] (200 µM)",-9.09 ± 20
3,CCN(CC)CCSC(=O)C(c1ccccc1)c1ccccc1 [Thiphenamil] (200 µM),99.2 ± 12
4,O=c1cc(-c2ccccc2)oc2cc(O)cc(O)c12 [Chrysin] (100 µM),18.9 ± 1.4
5,CCOc1ccc2nc3cc(N)ccc3c(N)c2c1 [Ethacridine lactate monohydrate] (200 µM),-29.7 ± 6.5
6,O=C(Oc1ccccc1)c1ccccc1O [Phenyl salicylate] (200 µM),-8.79 ± 7.5
7,COc1ccc(C(=O)/C(Br)=C\C(=O)O)cc1 [Cytembena] (200 µM),62.5 ± 6.9
8,O=c1cc(-c2ccccc2)oc2ccccc12 [Flavone] (200 µM),62.9 ± 14
9,C=CCOC(Cn1ccnc1)c1ccc(Cl)cc1Cl (stereo not given) [Imazalil sulfate] (100 µM),11.6 ± 11
10,Cc1cccc(N(C)C(=S)Oc2ccc3c(c2)C2CCC3C2)c1 (stereo not given) [Tolciclate] (100 µM),1.18 ± 1.2
11,"CC(C)(C)c1cc(O)c(C(C)(C)C)cc1O [2,5-Di-tert-butylbenzene-1,4-diol] (100 µM)",38.2 ± 50
12,c1ccc2[nH]c(-c3cscn3)nc2c1 [Thiabendazole] (100 µM),-2.19 ± 1.1
13,c1ccc2cc3c(ccc4ccccc43)cc2c1 [Benz(a)anthracene] (200 µM),-2.28 ± 4.7
14,"CC(O)C#CC(C)O (stereo not given) [Hex-3-yne-2,5-diol] (10 µM)",6.05 ± 3.8
15,"Nc1ccccc1N [1,2-Phenylenediamine*] (200 µM)",161 ± 20
16,CC(=O)C1(C)CC2=C(CCCC2(C)C)CC1C (stereo not given) (100 µM),4.57 ± 4.8
17,"CC(C)=CCC/C(C)=C\CO [(2Z)-3,7-Dimethylocta-2,6-dien-1-ol] (200 µM)",-9.15 ± 2.5
18,Cn1sccc1=O [2-Methyl-4-isothiazolin-3-one hydrochloride] (10 µM),-19.5 ± 27
19,"c1ccc(SCCSc2ccccc2)cc1 [1,2-Bis(phenylthio)ethane] (100 µM)",-6.44 ± 3
20,"Nc1nnc(-c2ccc([N+](=O)[O-])o2)o1 [2-Amino-5-(5-nitro-2-furyl)-1,3,4-oxadiazole] (10 µM)",-7.68 ± 3.2
